HT1080 IDH1KD tx: HT-1080 IDH1 knockdown cell toxicity (counter line); 2% of 360,000 active; Potency, µM (highest dose often 46.1 µM), for the others: top-dose activity, negative = toxicity, actives largely listed as cytotoxic; HT-1080 IDH1 knockdown viability, ATP luminescence, 48 h;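 note: 0% = DMSO wells and -100% = cell-free medium wells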
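Knockdown cells (IDH1KD HT-1080) received compounds 2 h after plating at 750 cells/well and were kept 48 h at 37 °C in 5% FBS RPMI. A CellTiter-Glo luminescence read gave % activity for curve fitting.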
HT1080NT lethal: kills 2HG-producing HT-1080-NT fibrosarcoma cells | AID 686970 | Potency, µM (top dose mostly 46.1 µM), for the others: at the top dose activity, negative = less viability, most hits filed as cytotoxic | HT-1080-NT fibrosarcoma viability, CellTiter-Glo ATP luminescence, 48 h | 1.6% of 360,000 active;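 note: NT is the 2HG producing partner of a matched IDH1 knockdown line; 0% = DMSO-treated cells and -100% = media-only wells without cells; nearly all actives have a fitted effect of over 55% in size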
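A 48-hour cytotoxicity screen used HT-1080-NT cells plated 2 hours before compound delivery. ATP-based CellTiter-Glo luminescence measured viability, normalized to DMSO and no-cell controls.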
ATXN2 expr inh: ATXN2 expression inhibition; HEK-293 ATXN2-luciferase reporter, luminescence, 24 h; 0.72% of 360,000 active; Potency, µM (highest dose often 57 µM), for the others: top-dose activity change, negative = inhibition, usual class: inhibitors; AID 1745845; note: % is set by controls: 0 for no effect and ±100 for the full control effect; nearly all actives have a fitted effect of over 55% in size
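qHTS (up to 57 uM final) was run with 24 h compound exposure of reporter cells at 37 °C. Each well was multiplexed: SteadyGlo luminescence measured ATXN2-luciferase expression after a fluorogenic Gly-Phe-AFC viability readout (25 uM final).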
S2 tox: reduces viability in counter-screen for ATXN expression inhibitors; S2 cells (HEK-293 line with an ATXN2-luciferase reporter) viability, CellTiter-Fluor protease fluorescence, 24 h; Potency, µM (series often up to 56.7 µM), actives largely listed as cytotoxic; 0.49% of 400,000 active; AID 651635; note: nearly all actives have a fitted effect of over 40% in size
HepG2 tox: HepG2 cytotoxicity, counter-screen for TGF-b inhibitors | HepG2 CAGA-GFP viability, ATP luminescence, 18 h | Potency, µM (doses to about 46.1 µM), without a hit: at the highest dose activity change, negative = cytotoxicity, usual class: cytotoxic | 0.76% of 410,000 active
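HepG2 CAGA-GFP cells (1000/well, DMEM with 1% FBS) received compound, then TGF-beta at 500 pg/mL final, and were incubated 18 hours at 37 degrees C. Viability was read by CellTiter-Glo luminescence. Media-only wells were set as complete cell-killing and DMSO as no toxicity.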
TGFb SMAD3 inh: TGF-b pathway inhibition; HepG2 CAGA-GFP TGF-b/SMAD3 reporter, GFP fluorescence, 18 h; TGF-beta stimulated, 500 pg/mL final; Potency, µM (titrated, usually from 46.1 µM), for inactives: at the highest dose activity, negative = inhibition, actives largely listed as inhibitors; 1.2% of 410,000 active; note: % is set by controls: 0 for no effect and ±100 for the full control effect; nearly all actives have a fitted effect of over 65% in size
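Per well, imaged GFP fluorescence of HEPG2 CAGA-GFP cells gives the signal; cells get compound, then TGF-beta (500 pg/mL final), 18 h at 37 degrees C; %Activity versus -TGF-beta and +DMSO controls.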
* = called active by the depositor; i = inactive; ? = inconclusive; nt = no result shown; [ ] = dose if it differs, or a comment. Rows were chosen to be rich in hits. Some 3.9% of all compounds tested hit in one or more screens of this group. Calls come from the whole dose curve; as a rule, active = well fitted curve in the direction sought with a large enough effect; inconclusive = small, poorly fitted or top-dose-only effect, or another doubt; inactive = no such curve, though single readings can be large; an effect the other way counts as inactive or inconclusive. Potency is the fitted concentration of half-maximal effect.

SMILES | HT1080 IDH1KD tx | HT1080NT lethal | ATXN2 expr inh | S2 tox | HepG2 tox | TGFb SMAD3 inh
CC(/C=N/NC(=O)c1cc(-c2ccc(C)s2)[nH]n1)=C\c1ccccc1 | 7.3µM* | 5.2µM* | -21% | ? | -59% | ?
C/C(=N/NC(=O)c1ccc(C)nc1)c1ccc2c(c1)CCCC2 | 23µM* | 16µM* | -8%[11.3 µM] | i | 9% | -4%
NC(c1csc(Nc2cc(NCc3ccco3)ncn2)n1)c1ccccc1Cl (configuration not stated) | -14% | ? | -32% | ? | -45% | ?
COc1ccc(-n2cnc3cc(N)ccc32)cc1 | 23% | -1% | 57% | i | 5% | 22%
Cc1cccc(CNCCn2cc(C(=O)Nc3ccccc3)nn2)c1 | nt | nt | nt | i | nt | nt
Cc1cccc(Cn2c(CNS(=O)(=O)c3ccc(C(C)C)cc3)nc3cccnc32)c1 | nt | nt | nt | nt | -21% | ?
CCOC(=O)N1CCc2cc(OC)c(OC)c3c2c1cc1cc(OC)c(OC)cc13 | 16µM* | ? | 19% | ? | -43% | -15%
Cc1c(C(=O)N/N=C/c2c(O)ccc3ccccc23)nnn1-c1nonc1N | 0.58µM* | ? | 1.6µM* | ? | -27% | -18%
COc1ccccc1-c1nnc(SC2CCc3ccccc3NC2=O)s1 (configuration not stated) | -14% | 3% | 11% | i | 1% | 13µM*
COc1ccc(Cl)cc1NC(=O)C/C(C)=N/NC(=O)c1ccccc1[N+](=O)[O-] | ? | -28% | -18% | i | -14% | -6%
COc1ccc(-c2sc3cc(OC)ccc3c2-c2ccc(OCCN3CCCCC3)cc2)cc1 | 16µM* | 21µM* | 22µM* | nt | nt | nt
O=C(Nc1ccc(F)c(Cl)c1)c1cc(C2CCCN(S(=O)(=O)c3cccs3)C2)on1 (configuration not stated) | -26% | -20% | -13% | ? | -15% | 8%
CCC(=O)Nc1ccc(C)cc1-c1nc2ccccc2n(C(C)C(=O)Nc2ccccc2CC)c1=O (configuration not stated) | nt | nt | nt | nt | -27% | ?
O=C(Nc1cccc(NC(=O)c2cc([N+](=O)[O-])ccc2Cl)n1)c1cc([N+](=O)[O-])ccc1Cl | 12µM* | ? | nt | nt | -53% | ?
COc1cc(C(=O)Nc2ccc3ccccc3c2)cc(OC)c1OC | 0.58µM* | 1.3µM* | 22% | i | 18% | -3%
Cc1nn(-c2ccccc2)c2c1C(c1ccc([N+](=O)[O-])cc1)N1C(=N2)C(=O)Nc2ccccc21 (configuration not stated) | -25% | -17% | -24% | i | 11% | ?
c1ccc2cc(CCO[C@H]3CCCCO3)ncc2c1 | -2% | -1% | ? | i | -1% | -5%
COc1ccccc1C(=O)Nc1ccc2c(c1)nc(CCNC(=O)c1ccccc1)n2C | 4.1µM* | 4.1µM* | -6% | i | 6% | -9%
CC(C)c1ccc(Nc2cc(C(=O)NCCCN(C)Cc3ccccc3)c3ccccc3n2)cc1 | nt | nt | nt | nt | -18% | -10%
O=C(O)CCCCCC(=O)NN=C1CCCC1 | nt | nt | -10% | nt | nt | nt
CCn1c(C(=O)N2CCCC(C(=O)NCCCc3ccccc3)C2)cc2sccc21 (configuration not stated) | -1% | 5% | -22% | i | -10% | -13%
COC(=O)C(=Cc1ccc(OCc2ccc([N+](=O)[O-])cc2)c(OC)c1)C(=O)OC | ? | ? | ? | ? | -62% | ?
CC1(C)CC(=O)C2=C(C1)Oc1nc3ccccc3cc1C2C(C#N)C#N (configuration not stated) | 23µM* | 18µM* | -10% | ? | -17% | 11µM*
CCCCn1cnc2cc(NCc3ccc(OCC)cc3)ccc21 | nt | nt | 8% | i | -34% | 10µM*
COc1ccc(OC)c(CN2CCOc3ccc(C(O)c4cccnc4)cc3C2)c1 (configuration not stated) | nt | nt | nt | i | nt | nt
SMILES | HT1080 IDH1KD tx | HT1080NT lethal | ATXN2 expr inh | S2 tox | HepG2 tox | TGFb SMAD3 inh
CCOc1ccccc1OCCNC(C)Cc1ccc(OC)c(S(N)(=O)=O)c1 (configuration not stated) | nt | nt | -4% | nt | nt | nt
Cc1c2cnn(CC(=O)NCC(C)c3ccccc3)c(=O)c2c(C)n1Cc1cccc(Cl)c1 (configuration not stated) | nt | nt | nt | nt | -28% | -21%
O=C(Nc1cccc(/C=C/c2ccccn2)c1)c1ccc(-n2cncn2)c([N+](=O)[O-])c1 | -26% | -14% | ? | 18µM* | -21% | ?
CC1=NC(=O)C(N=Nc2cccc(C(=O)O)c2)N1c1ccccc1 (configuration not stated) | -4% | -3%[9.24 µM] | 8.9µM* | ? | -7% | -15%
CC(C)(C)Cc1c(-c2ccc(F)cc2)nc2ccc(Cl)cn12 | -11% | -9% | -37% | ? | -55% | 11µM*
Cc1ccc(CN2C(=O)c3ccccc3Sc3ccc(C(=O)NCCN4CCOCC4)cc32)cc1 | 9.2µM* | 12µM* | -37% | i | -37% | ?
CN(CC(=O)Nc1ccccc1Cl)C(=O)c1cccc(S(=O)(=O)N2CCN(c3ccccc3)CC2)c1 | -20% | -9% | -29% | i | -20% | ?
CC(=O)c1cccc(-c2ccnc3c2CC(C(=O)NCc2ccccc2)O3)c1 (configuration not stated) | ? | ? | -5% | i | -16% | -9%
COc1ccc(S(=O)(=O)NCCc2sc3nc(-c4ccc(C)cc4)nn3c2C)cc1C | nt | nt | nt | nt | -27% | ?
Cc1nc2c(-c3ccc(F)cc3)cnn2c(N)c1-c1ccc(F)cc1 | 0% | 3% | 106% | i | -17% | ?
CCOC(=O)c1cc(OC)c2cccc(CN3CCCC(C)(C(=O)NCCOC)C3)c2c1 (configuration not stated) | ? | -8% | ? | 20µM* | -48% | -27%
COc1c(C)c2c(c(O)c1CC=C(C)CCC(=O)O)C(=O)OC2 | nt | nt | 64% | nt | nt | nt
O=C1CC(c2cc(F)ccc2F)c2cc3c(cc2N1)CCC3 (configuration not stated) | 2.6µM* | 2.6µM* | 0% | i | -24% | ?
CCOC(=O)c1[nH]c(C)c(C(=O)Nc2cc(OC)ccc2OC)c1C | 0.56µM* | 0.63µM* | 7% | i | -3% | 5%
COc1ccc(NS(=O)(=O)c2cc(C(=O)O)ccc2C)cc1 | 2%[9.24 µM] | -26% | 1% | i | -9% | -26%
FC(F)(F)c1ccccc1N/N=C/c1cccnc1 | -5% | 4% | -9% | i | -10% | -14%
O=[N+]([O-])c1c(NCCCO)cc(N2CCCCCC2)c2nonc12 | -2% | -12% | -27% | ? | -27% | ?
Cc1c(Cl)cccc1NC(=O)COCc1cc(-c2ccc3c(c2)OCO3)on1 | nt | nt | nt | nt | -21% | 0%
COc1ccc(OCCNc2cc(N3CCCCC3)ccc2[N+](=O)[O-])cc1 | -3% | -12% | -9% | ? | -22% | 6%
COc1cc(/C=N/NC(=O)c2ccncc2)ccc1Oc1ccc([N+](=O)[O-])cn1 | 5% | 12% | 1% | i | 1% | 2%
O=C(O)C(=O)Nc1cccc(-c2nn[nH]n2)c1 | nt | nt | 1% | i | nt | nt
C[C@H](CO)N1C[C@H](C)[C@@H](CN(C)CC2CC2)Oc2c(NC(=O)Cc3ccccc3)cccc2C1=O | ? | 26µM* | -15% | ? | -13% | -21%

Bioassay records from PubChem BioAssay.
